Measurements published in PubChem BioAssay AID1159580 (chemical genetic matrix, 2015).
About 2,000 (36%) of roughly 5,500 compounds were called active. Another 18% or so got no clear call; they are omitted. Cut-off read from the data, not from the text of the source: active = normalized growth mostly below about 0.91 (no sharp cut-off); inconclusive = no clear call, values can overlap the other calls; inactive = mostly above about 0.92. This is one part of the list.

Assay: chemical genetic growth profiling, strain panel (AID 1159580);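 note: tested at 20 µM; growth read once vehicle control cultures reached saturation at 30 °C; 1 = growth at the plate median or of vehicle wells; lower values mean less growth of the strain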
Settings: S. cerevisiae deletion strains, growth OD
[1] = locus YAR019C, strain CDC15, stronger effect = lower value
[2] = locus YBL105C, strain PKC1, stronger effect = lower value
[3] = locus YBR135W, strain CKS1, stronger effect = lower value
[4] = locus YBR136W, strain MEC1, stronger effect = lower value
[5] = locus YBR160W, strain CDC28, stronger effect = lower value
[6] = locus YDL017W, strain CDC7, stronger effect = lower value
[7] = locus YDL028C, strain MPS1, stronger effect = lower value
[8] = locus YDL101C, strain DUN1, stronger effect = lower value
[9] = locus YDL108W, strain KIN28, stronger effect = lower value
[10] = locus YDL132W, strain cdc53, stronger effect = lower value
[11] = locus YDL214C, strain PRR2, stronger effect = lower value
[12] = locus YDR052C, strain DBF4, stronger effect = lower value
[13] = locus YDR054C, strain cdc34, stronger effect = lower value
[14] = locus YDR226W, strain ADK1, stronger effect = lower value
[15] = locus YDR477W, strain SNF1, stronger effect = lower value
[16] = locus YER123W, strain YCK3, stronger effect = lower value
[17] = locus YER133W, strain GLC7, stronger effect = lower value
[18] = locus YFL009W, strain cdc4, stronger effect = lower value
[19] = locus YFL029C, strain CAK1, stronger effect = lower value
[20] = locus YFR003C, strain YPI1, stronger effect = lower value
[21] = locus YFR019W, strain FAB1, stronger effect = lower value
[22] = locus YFR028C, strain CDC14, stronger effect = lower value
[23] = locus YGR040W, strain KSS1, stronger effect = lower value
[24] = locus YGR052W, strain FMP48, stronger effect = lower value
[25] = locus YGR092W, strain DBF2, stronger effect = lower value
[26] = locus YHR079C, strain IRE1, stronger effect = lower value
[27] = locus YHR082C, strain KSP1, stronger effect = lower value
[28] = locus YHR205W, strain SCH9, stronger effect = lower value
[29] = locus YIL147C, strain SLN1, stronger effect = lower value
[30] = locus YJL095W, strain BCK1, stronger effect = lower value
[31] = locus YJL128C, strain PBS2, stronger effect = lower value
[32] = locus YJL157C, strain FAR1, stronger effect = lower value
[33] = locus YJR016C, strain ILV3, stronger effect = lower value
[34] = locus YJR066W, strain TOR1 (second series), stronger effect = lower value
[35] = locus YJR066W, strain TOR1, stronger effect = lower value
[36] = locus YKL048C, strain ELM1, stronger effect = lower value
[37] = locus YKL067W, strain YNK1, stronger effect = lower value
[38] = locus YKL101W, strain HSL1, stronger effect = lower value
[39] = locus YKL193C, strain SDS22, stronger effect = lower value
[40] = locus YKL203C, strain TOR2, stronger effect = lower value
[41] = locus YLR113W, strain HOG1, stronger effect = lower value
[42] = locus YLR133W, strain CKI1, stronger effect = lower value
[43] = locus YLR403W, strain SFP1, stronger effect = lower value
[44] = locus YML070W, strain DAK1, stronger effect = lower value
[45] = locus YMR001C, strain CDC5, stronger effect = lower value
[46] = locus YMR205C, strain PFK2 (second series), stronger effect = lower value
[47] = locus YMR277W, strain FCP1, stronger effect = lower value
[48] = locus YNL006W, strain LST8, stronger effect = lower value
[49] = locus YNL020C, strain ARK1, stronger effect = lower value
[50] = locus YNL161W, strain CBK1, stronger effect = lower value
[51] = locus YNL183C, strain NPR1, stronger effect = lower value
[52] = locus YNL207W, strain RIO2, stronger effect = lower value
[53] = locus YNL222W, strain SSU72, stronger effect = lower value
[54] = locus YNL307C, strain MCK1 (second series), stronger effect = lower value
[55] = locus YOL078W, strain AVO1, stronger effect = lower value
[56] = locus YOL136C, strain PFK27, stronger effect = lower value
[57] = locus YOR061W, strain CKA2, stronger effect = lower value
[58] = locus YOR119C, strain RIO1, stronger effect = lower value
[59] = locus YOR231W, strain MKK1, stronger effect = lower value
[60] = locus YOR329C, strain SCD5, stronger effect = lower value
[61] = locus YPL031C, strain PHO85, stronger effect = lower value
[62] = locus YPL153C, strain RAD53, stronger effect = lower value
[63] = locus YPL204W, strain HRR25, stronger effect = lower value
[64] = locus YPL209C, strain IPL1, stronger effect = lower value
[65] = locus YPL256C, strain CLN2, stronger effect = lower value
[66] = locus YPR025C, strain CCL1, stronger effect = lower value
[67] = locus YPR106W, strain ISR1, stronger effect = lower value
[68] = locus YPR111W, strain DBF20, stronger effect = lower value
[69] = strain NNK1, stronger effect = lower value
[70] = strain TSCII, stronger effect = lower value
[71] = locus YGR078C, strain PAC10, stronger effect = lower value
[72] = locus YGR229C, strain SMI1, stronger effect = lower value
[73] = locus YJR075W, strain HOC1, stronger effect = lower value
[74] = locus YMR263W, strain SAP30, stronger effect = lower value
[75] = locus YMR307W, strain GAS1, stronger effect = lower value
[76] = locus YNL153C, strain GIM3, stronger effect = lower value
[77] = locus YPL241C, strain CIN2, stronger effect = lower value
[78] = locus YHR030C, strain SLT2, stronger effect = lower value

Measured: normalized growth

CC(C)(C)c1csc(NNC(=O)c2ccc(Cl)cc2)n1
inactive: [1] 0.978 | [2] 0.979 | [3] 0.954 | [4] 0.981 | [5] 0.966 | [6] 0.978 | [7] 0.98 | [8] 0.968 | [9] 0.974 | [10] 0.968 | [11] 0.884 | [12] 0.984 | [13] 0.958 | [14] 0.975 | [15] 0.925 | [16] 0.795 | [17] 0.913 | [18] 0.966 | [19] 0.963 | [20] 0.982 | [21] 0.92 | [22] 0.96 | [23] 0.883 | [24] 0.923 | [25] 0.871 | [26] 0.891 | [27] 0.911 | [28] 0.882 | [29] 0.984 | [30] 0.863 | [31] 0.921 | [32] 0.885 | [33] 0.964 | [34] 0.946 | [35] 0.904 | [36] 0.892 | [37] 0.885 | [38] 0.829 | [39] 0.967 | [40] 0.958 | [42] 0.872 | [43] 0.861 | [44] 0.814 | [45] 0.974 | [46] 0.872 | [47] 0.975 | [48] 0.982 | [49] 0.884 | [50] 0.969 | [51] 0.837 | [52] 0.96 | [53] 0.963 | [54] 0.899 | [55] 0.962 | [56] 0.868 | [57] 0.899 | [58] 0.967 | [59] 0.812 | [60] 0.97 | [61] 0.912 | [62] 0.895 | [63] 0.914 | [64] 0.966 | [66] 0.964 | [67] 0.954 | [68] 0.949 | [69] 0.957 | [70] 0.969
active: [41] 0.756 | [65] 0.769

Cc1cc(NC(=O)Nc2ccc3c(ccn3C)c2)sn1
inactive: locus YAL040C, strain CLN3, stronger effect = lower value 0.993 | locus YDR363W, strain ESC2, stronger effect = lower value 1.02 | locus YER002W, strain NOP16, stronger effect = lower value 0.992 | [71] 0.999 | [72] 1 | [73] 1 | [74] 0.968 | [75] 0.996 | [76] 1.04 | locus YNL175C, strain NOP13, stronger effect = lower value 1.02 | locus YNL197C, strain WHI3, stronger effect = lower value 0.983 | locus YNL224C, strain SQS1, stronger effect = lower value 0.996 | locus YOR083W, strain WHI5 (second series), stronger effect = lower value 1.01 | [77] 0.992

CC(C)(C)OC(=O)NC1CCN(C(=O)c2ccc(Cl)cc2Cl)CC1
inactive: locus YAL013W, strain DEP1, stronger effect = lower value 1 | locus YBR229C, strain ROT2, stronger effect = lower value 0.993 | locus YCL061C, strain MRC1, stronger effect = lower value 1.01 | [8] 0.995 | locus YDL134C, strain PPH21, stronger effect = lower value 0.999 | locus YDR150W, strain NUM1, stronger effect = lower value 0.95 | locus YEL061C, strain CIN8, stronger effect = lower value 1 | [71] 1 | [72] 1.01 | [78] 1.11 | locus YHR087W, strain rtc3, stronger effect = lower value 0.996 | locus YJL187C, strain SWE1, stronger effect = lower value 1.01 | locus YJR043C, strain POL32, stronger effect = lower value 0.997 | [73] 0.999 | locus YKL190W, strain CNB1, stronger effect = lower value 1.01 | locus YLR039C, strain RIC1, stronger effect = lower value 1.02 | locus YLR058C, strain SHM2 (second series), stronger effect = lower value 1 | locus YLR085C, strain ARP6, stronger effect = lower value 1.03 | locus YLR262C, strain YPT6, stronger effect = lower value 1.09 | locus YML094W, strain GIM5, stronger effect = lower value 1.04 | locus YMR219W, strain ESC1, stronger effect = lower value 0.996 | [74] 0.989 | [75] 0.824 | locus YNL128W, strain TEP1, stronger effect = lower value 1.01 | [76] 1 | locus YNL298W, strain CLA4 (second series), stronger effect = lower value 1.01 | locus YNL322C, strain KRE1, stronger effect = lower value 0.995 | locus YNR030W, strain Alg12, stronger effect = lower value 1.02 | locus YPL055C, strain LGE1, stronger effect = lower value 1.08 | [77] 1.01 | locus YPR135W, strain CTF4, stronger effect = lower value 1

CC(C)(C)c1cc2nc(C(F)(F)F)cc(NNC(=O)c3ccc(Cl)cc3)n2n1
inactive: [1] 0.978 | [2] 0.994 | [3] 0.977 | [4] 0.989 | [5] 0.978 | [6] 0.996 | [7] 0.984 | [8] 0.991 | [9] 0.981 | [10] 0.974 | [11] 1.01 | [12] 0.989 | [13] 0.978 | [14] 0.982 | [15] 1.03 | [16] 0.999 | [17] 1.03 | [18] 0.981 | [19] 0.981 | [20] 0.992 | [21] 0.966 | [22] 0.979 | [23] 1.01 | [24] 1.12 | [25] 0.952 | [78] 1.04 | [26] 0.989 | [27] 1.06 | [28] 0.99 | [29] 0.983 | [30] 0.991 | [31] 0.961 | [32] 1.02 | [33] 0.977 | [34] 0.991 | [35] 1.05 | [36] 0.986 | [37] 1 | [38] 1.01 | [39] 0.977 | [40] 1.07 | [41] 0.983 | [42] 0.995 | [43] 0.991 | [44] 1 | [45] 0.994 | [46] 1 | [47] 0.973 | [48] 0.988 | [49] 1.01 | [50] 0.991 | [51] 0.988 | [52] 0.981 | [53] 0.975 | [54] 1 | [55] 0.98 | [56] 1.01 | [57] 0.995 | [58] 1.11 | [59] 0.988 | [60] 0.997 | [61] 1.03 | [62] 1.03 | [63] 1.05 | [64] 0.988 | [65] 0.994 | [66] 0.988 | [67] 0.988 | [68] 0.976 | [69] 0.983 | [70] 0.984
